Unmarked numbers belong to inactive results. Inconclusive results are not listed. The source made the active and inactive calls. Unless noted, calls follow the shape of the dose curve; as a rule, active = well fitted curve in the direction sought with a large enough effect; inconclusive = small, poorly fitted or top-dose-only effect, or another doubt; inactive = no such curve, though single readings can be large; an effect the other way counts as inactive or inconclusive.

In test [1] the target is Cytochrome P450 1A2 (Homo sapiens) (UniProt P05177). Nature of the test: p450-cyp1a2 (AID 410; calls by dose curve; also: potency is read from the fitted curve at half-maximal effect). An outline of the steps:
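20nM CYP1A2, 100uM Luciferin-ME (=Km), 100mM KPO4; cpd 10 min RT; +NADPH regen, 60 min RT; stop/detect 20 min; luminescence. Normalized to furafylline 57 uM = full inhibition.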

Test [2] deals with Glucocorticoid receptor (Homo sapiens) (UniProt P04150). Nature of the test: GR-GFP Redistribution (AID 450;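 active = compounds whose dose series gives a full or clear partial fitted curve of increased nuclear translocation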; also: potency is read from the fitted curve at half-maximal effect). The conditions noted are these: U2OS GR-GFP nuclear translocation, laser cytometry, 2 h.
Glucocorticoid receptor (Homo sapiens), sequence (P04150 whole entry, looked up): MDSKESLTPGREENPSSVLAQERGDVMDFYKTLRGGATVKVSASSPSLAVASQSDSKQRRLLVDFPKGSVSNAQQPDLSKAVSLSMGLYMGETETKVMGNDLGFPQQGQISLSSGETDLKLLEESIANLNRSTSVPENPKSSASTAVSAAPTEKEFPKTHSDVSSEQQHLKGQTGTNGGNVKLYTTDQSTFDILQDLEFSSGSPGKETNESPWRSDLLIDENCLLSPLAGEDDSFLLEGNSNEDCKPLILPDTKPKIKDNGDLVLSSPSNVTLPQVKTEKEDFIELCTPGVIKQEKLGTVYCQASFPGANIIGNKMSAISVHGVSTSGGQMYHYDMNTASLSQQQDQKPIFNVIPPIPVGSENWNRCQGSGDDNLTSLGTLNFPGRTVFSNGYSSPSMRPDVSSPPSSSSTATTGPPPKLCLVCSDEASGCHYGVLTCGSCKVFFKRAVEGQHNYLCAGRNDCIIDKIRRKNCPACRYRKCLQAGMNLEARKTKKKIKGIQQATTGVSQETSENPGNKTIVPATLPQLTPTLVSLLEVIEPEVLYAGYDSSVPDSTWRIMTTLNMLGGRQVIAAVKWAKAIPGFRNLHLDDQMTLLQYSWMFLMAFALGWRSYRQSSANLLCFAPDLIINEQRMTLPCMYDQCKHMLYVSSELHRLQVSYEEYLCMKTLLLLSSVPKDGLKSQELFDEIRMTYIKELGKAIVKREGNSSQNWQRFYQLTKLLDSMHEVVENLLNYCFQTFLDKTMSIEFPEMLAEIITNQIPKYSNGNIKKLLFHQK
Test [3] has the same target. Kind of test: GR-EFC Redistribution (AID 451; calls by dose curve; also: potency is read from the fitted curve at half-maximal effect). Particulars: CHO-K1 GR-EFC translocation, beta-gal luminescence, 2 h. An outline of the steps:
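CHO-K1 cells expressing nuclear EA and GR-ED fragments of b-gal; compounds titrated up to 46 uM final, 2 h at 37 C. GR nuclear translocation read as complemented b-gal luminescence after 1 h RT detection.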

In test [4] the target is Mitogen-activated protein kinase 10 (Mus musculus) (UniProt Q61831). Kind of test: JNK3 AlphaScreen Assay (AID 530; active = well fitted curve in either direction with a large enough effect, not every such curve was filed as active;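 also: kinase came from lysate of stimulated human HepG2 cells; signal reports phosphorylation of biotinylated GST-cJun 1-79 at Ser73 with 10 µM ATP; series mostly up to about 57 µM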). The essentials:
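HepG2 lysate (IL-1b/TNFa pre-activated) + biotin-GST-cJun 1-79 + anti-pSer73 cJun; cpd titration, 15 min RT; ATP 10 uM start; Tris pH 7.6, MgCl2, DTT, vanadate; beads in EDTA buffer; AlphaScreen.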
A general note: Bead proximity is the source of the signal in Alpha formats.

Test [5] addresses 3',5'-cyclic-AMP phosphodiesterase 4B (Homo sapiens) (UniProt Q07343). Nature of the test: qHTS Assay for Inhibitors of PDE-IV (AID 607; active = well fitted activation curve with a large enough effect in the main read-out, with a control signal flat, not every such curve was filed as active). An outline of the steps: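 ACTOne HEK293 cells carry a modified cAMP-gated CNG channel and express endogenous PDE4; plated 1000 cells/well, compounds up to 22.9 uM final. Membrane-potential dye fluorescence (ex 535/em 590) was read; parental cells received 10 uM forskolin + 100 uM RO 20-1724.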
A general note: Quantitative high-throughput screening tests each substance at several concentrations.

For another test, the target named is Furin (Homo sapiens) (UniProt P09958). Nature of the test: Furin counterscreen qHTS for Zika virus inhibitors (AID 1347149).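 Also: purified recombinant full-length human furin enzyme at 5 nM; fluorescence gain from furin cutting a BOC-RVRR-AMC peptide substrate over 15 min; top concentration of the series differs between compounds; nearly all actives have a fitted effect of over 70% in size.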 An outline of the steps:
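Counterscreen measures cleavage of 2 microM BOC-RVRR-AMC, below its ~15 microM Km, by 5 nM full-length human furin at pH 7.0 after a 15-min compound preincubation. Inhibition derives from the 15-min fluorescence increase at 37C.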
For orientation: Counterscreens check selectivity or assay interference.

In test [6] the test system is Zika virus NS2B-NS3 protease (unlinked complex). Kind of test: Confirmatory screen GU AMC qHTS for Zika virus inhibitors (AID 1347153). Also: nearly all actives have a fitted effect of over 70% in size. An outline of the steps:
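Noncovalent NS2B hydrophilic domain/NS3 protease complex (25 nM) in 10 mM Tris-HCl pH 8.0, 0.01% Tween 20 was preincubated 15 min at room temperature with compounds. Then 10 µM AMC substrate (Km 18.3 µM) was added; fluorescence was read over 15 min and fitted to a 4-parameter Hill equation.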

Test [7] can be described thus: Confirmatory screen NINDS Rhodamine qHTS for Zika virus inhibitors (AID 1347161). Also: potency is read from the fitted curve at half-maximal effect; nearly all actives have a fitted effect of over 60% in size. An outline of the steps: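 Each compound, titrated, sat 15 min with 25 nM linked protease before 1.5 microM Rhodamine110 substrate went in. Fluorescence gain over the next 15 min, in pH 8.0 Tris with Tween 20, gave Hill-fitted curves.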
In test [8] the test system is Zika virus NS2B-NS3 protease (linked construct). Kind of test: 384 well plate NINDS Rhodamine confirmatory qHTS for Zika virus inhibitors (AID 1347164).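 Also: fluorescence from protease cleavage of Ac-LKRR-rhodamine 110 substrate; top concentration of the series differs between compounds; nearly all actives have a fitted effect of over 65% in size.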 An outline of the steps: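 Fluorescence read at ex 485 nm/em 538 nm, 25 min after adding 10 microM Ac-LKRR-Rd substrate at room temperature in the dark; signal normalized to no-enzyme and no-inhibitor controls. Enzyme final 5, 30 or 60 nM; compounds, ~15 min preincubation.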

The nature of test [9]: Vero cells viability qHTS for Zika virus inhibitors (AID 1347167). An outline of the steps:
(§1)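 qHTS titration; 24-48 h compound exposure, 37 degrees C/5% CO2; DMEM, 4% FBS; CellTiter Glo ATP luminescence.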

Test [10] can be described thus: HepG2 cells viability qHTS for Zika virus inhibitors (AID 1347168). An outline of the steps: as §1
A short description of test [11]: Tertiary RLuc qRT-PCR qHTS assay for Zika virus inhibitors (AID 1347169). Also: top concentration of the series differs between compounds; nearly all actives have a fitted effect of over 55% in size. An outline of the steps: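 Luminescence read-out: live-cell Renilla luciferase substrate applied to infected Vero cells, signal measured after 1-1.5 hrs. Cells had received compound before ZIKV-RLuc (Cambodian strain, MOI 1-2) infection and were incubated 48-72 hrs at 37 degrees C.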
A short description of test [12]: Primary qHTS for small molecule stabilizers of the endoplasmic reticulum resident proteome: Secreted ER Calcium Modulated Protein (SERCaMP) assay (AID 1508630). An outline of the steps: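 The SH-SY5Y reporter protocol was run at 3 concentrations up to 38.3 uM (primary) or 11 concentrations (follow-up): 16 h compound, 100 nM thapsigargin for 4 h, then extracellular luciferase luminescence.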

Furin (Homo sapiens), sequence (P09958 whole entry, looked up): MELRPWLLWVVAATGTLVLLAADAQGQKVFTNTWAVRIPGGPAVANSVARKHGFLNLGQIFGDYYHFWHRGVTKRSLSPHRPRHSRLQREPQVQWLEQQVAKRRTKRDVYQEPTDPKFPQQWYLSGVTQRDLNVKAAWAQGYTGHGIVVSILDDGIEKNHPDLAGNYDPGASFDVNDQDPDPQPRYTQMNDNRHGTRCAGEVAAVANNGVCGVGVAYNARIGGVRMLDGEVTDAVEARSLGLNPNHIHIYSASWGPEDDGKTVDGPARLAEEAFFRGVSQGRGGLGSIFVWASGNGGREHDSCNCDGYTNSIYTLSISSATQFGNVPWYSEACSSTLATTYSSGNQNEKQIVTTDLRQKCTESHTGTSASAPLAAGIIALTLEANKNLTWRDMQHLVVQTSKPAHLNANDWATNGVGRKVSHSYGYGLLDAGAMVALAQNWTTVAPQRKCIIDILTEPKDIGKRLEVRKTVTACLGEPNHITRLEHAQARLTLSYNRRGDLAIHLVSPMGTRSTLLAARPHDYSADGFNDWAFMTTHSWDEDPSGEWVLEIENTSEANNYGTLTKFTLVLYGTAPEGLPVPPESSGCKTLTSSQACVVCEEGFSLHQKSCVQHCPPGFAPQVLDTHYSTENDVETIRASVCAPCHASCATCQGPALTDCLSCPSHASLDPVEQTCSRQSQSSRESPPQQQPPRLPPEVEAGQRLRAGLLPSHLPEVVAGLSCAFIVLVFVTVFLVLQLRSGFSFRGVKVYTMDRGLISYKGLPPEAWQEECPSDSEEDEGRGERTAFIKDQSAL
3',5'-cyclic-AMP phosphodiesterase 4B (Homo sapiens), sequence (Q07343 whole entry, looked up): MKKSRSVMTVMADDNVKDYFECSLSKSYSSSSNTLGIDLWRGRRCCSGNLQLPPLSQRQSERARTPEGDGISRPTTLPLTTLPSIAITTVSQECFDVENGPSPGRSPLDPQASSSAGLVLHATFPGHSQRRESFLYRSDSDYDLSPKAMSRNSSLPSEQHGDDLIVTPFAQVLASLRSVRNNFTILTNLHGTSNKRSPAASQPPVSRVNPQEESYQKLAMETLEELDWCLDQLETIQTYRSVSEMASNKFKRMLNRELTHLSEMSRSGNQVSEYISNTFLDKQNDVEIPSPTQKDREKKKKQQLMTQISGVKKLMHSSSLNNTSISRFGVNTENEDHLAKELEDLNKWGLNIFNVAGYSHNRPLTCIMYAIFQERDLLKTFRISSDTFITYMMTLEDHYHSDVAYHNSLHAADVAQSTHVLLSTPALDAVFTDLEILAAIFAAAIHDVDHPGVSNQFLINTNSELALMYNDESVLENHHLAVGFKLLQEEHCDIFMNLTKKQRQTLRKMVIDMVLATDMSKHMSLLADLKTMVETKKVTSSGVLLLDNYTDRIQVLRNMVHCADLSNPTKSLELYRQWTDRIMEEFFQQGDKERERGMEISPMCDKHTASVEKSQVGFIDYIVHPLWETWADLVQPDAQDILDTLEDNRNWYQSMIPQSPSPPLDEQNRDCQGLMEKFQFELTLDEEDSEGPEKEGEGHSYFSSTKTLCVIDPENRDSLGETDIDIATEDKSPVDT
Cytochrome P450 1A2 (Homo sapiens), sequence (P05177 whole entry, looked up): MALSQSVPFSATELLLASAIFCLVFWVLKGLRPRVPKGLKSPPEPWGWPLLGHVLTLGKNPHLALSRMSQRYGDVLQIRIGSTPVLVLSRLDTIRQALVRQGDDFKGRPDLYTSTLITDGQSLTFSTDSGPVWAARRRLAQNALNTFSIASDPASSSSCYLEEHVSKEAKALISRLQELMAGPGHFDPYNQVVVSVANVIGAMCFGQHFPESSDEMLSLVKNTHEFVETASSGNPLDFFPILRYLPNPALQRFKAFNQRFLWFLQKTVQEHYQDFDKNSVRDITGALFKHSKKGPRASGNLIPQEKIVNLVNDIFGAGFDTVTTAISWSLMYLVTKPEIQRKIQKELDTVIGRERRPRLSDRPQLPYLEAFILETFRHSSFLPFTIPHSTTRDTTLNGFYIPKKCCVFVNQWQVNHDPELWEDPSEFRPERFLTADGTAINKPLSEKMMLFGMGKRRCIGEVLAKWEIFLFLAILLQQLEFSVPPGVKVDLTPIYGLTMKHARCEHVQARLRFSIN

In the case of `Ic1cncc(OC[C@@H]2CCN2)c1`, the Potency was 0.398 µM (active) in [1], more than 46 µM in [2], more than 46 µM in test [3] and 34.9 µM (active) in test [7]. Further, the compound was called inactive in [4]. Also, the Potency result (in test [5]; in the test with Furin (Homo sapiens); in [6]; in test [8]; in [9]; in test [10]) was “inactive” in each case. Further, the Potency result in test [11] and in test [12] was “inactive” each time.
